# A number with no mark means an inactive call. Calls of active or inactive are those of the source.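 Rule for the calls, unless noted: active = mean inhibition over 43.08%, the solvent-only control mean plus 3 SD; inactive = the rest.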
# Experiments:
# [1] = target: Nuclear receptor coactivator 3 (Homo sapiens) (UniProt Q9Y6Q9); assay: NCOA3 GAL4-fusion reporter inhibition – cell-based, luminescence, quadruplicate, confirmation (AID 588792); details: HEK293 GAL4-SRC3 luciferase reporter, at 3.6 µM, active compounds read high;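 note: 0% = DMSO treated cells and 100% = gossypol at 36 µM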
# [2] = system: transactivating tegument protein VP16 (Human herpesvirus 1), Gal4-VP16 luciferase reporter; assay: repression of VP16-driven luciferase reporter – cell-based, luminescence, high throughput, counter-screen for SRC3 inhibitor project (AID 588794; in the data active = inhibition above about 30%); details: mammalian cells, at 3.6 µM, active compounds read high
# [3] = target: Nuclear receptor coactivator 1 (Homo sapiens) (UniProt Q15788); assay: NCOA1 GAL4-fusion reporter inhibition – cell-based, luminescence, quadruplicate, confirmation (AID 588820;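 active = mean inhibition above 46.68%, the untreated control wells mean plus 3 SD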;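 note: 0% = DMSO wells and 100% = gossypol 36 µM treated wells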); details: HEK293 GAL4-SRC1 luciferase reporter, at 3.6 µM, active compounds read high
# [4] = repression of VP16-driven luciferase reporter – cell-based, luminescence, high throughput, counter-screen for SRC1 inhibitor project (AID 588824; in the data active = inhibition above about 25%); details: cell-based VP16 transactivation luciferase luminescence; at 3.6 µM; active compounds read high
# Nuclear receptor coactivator 1 (Homo sapiens), sequence (Q15788 whole entry, looked up, the tested form may be a part): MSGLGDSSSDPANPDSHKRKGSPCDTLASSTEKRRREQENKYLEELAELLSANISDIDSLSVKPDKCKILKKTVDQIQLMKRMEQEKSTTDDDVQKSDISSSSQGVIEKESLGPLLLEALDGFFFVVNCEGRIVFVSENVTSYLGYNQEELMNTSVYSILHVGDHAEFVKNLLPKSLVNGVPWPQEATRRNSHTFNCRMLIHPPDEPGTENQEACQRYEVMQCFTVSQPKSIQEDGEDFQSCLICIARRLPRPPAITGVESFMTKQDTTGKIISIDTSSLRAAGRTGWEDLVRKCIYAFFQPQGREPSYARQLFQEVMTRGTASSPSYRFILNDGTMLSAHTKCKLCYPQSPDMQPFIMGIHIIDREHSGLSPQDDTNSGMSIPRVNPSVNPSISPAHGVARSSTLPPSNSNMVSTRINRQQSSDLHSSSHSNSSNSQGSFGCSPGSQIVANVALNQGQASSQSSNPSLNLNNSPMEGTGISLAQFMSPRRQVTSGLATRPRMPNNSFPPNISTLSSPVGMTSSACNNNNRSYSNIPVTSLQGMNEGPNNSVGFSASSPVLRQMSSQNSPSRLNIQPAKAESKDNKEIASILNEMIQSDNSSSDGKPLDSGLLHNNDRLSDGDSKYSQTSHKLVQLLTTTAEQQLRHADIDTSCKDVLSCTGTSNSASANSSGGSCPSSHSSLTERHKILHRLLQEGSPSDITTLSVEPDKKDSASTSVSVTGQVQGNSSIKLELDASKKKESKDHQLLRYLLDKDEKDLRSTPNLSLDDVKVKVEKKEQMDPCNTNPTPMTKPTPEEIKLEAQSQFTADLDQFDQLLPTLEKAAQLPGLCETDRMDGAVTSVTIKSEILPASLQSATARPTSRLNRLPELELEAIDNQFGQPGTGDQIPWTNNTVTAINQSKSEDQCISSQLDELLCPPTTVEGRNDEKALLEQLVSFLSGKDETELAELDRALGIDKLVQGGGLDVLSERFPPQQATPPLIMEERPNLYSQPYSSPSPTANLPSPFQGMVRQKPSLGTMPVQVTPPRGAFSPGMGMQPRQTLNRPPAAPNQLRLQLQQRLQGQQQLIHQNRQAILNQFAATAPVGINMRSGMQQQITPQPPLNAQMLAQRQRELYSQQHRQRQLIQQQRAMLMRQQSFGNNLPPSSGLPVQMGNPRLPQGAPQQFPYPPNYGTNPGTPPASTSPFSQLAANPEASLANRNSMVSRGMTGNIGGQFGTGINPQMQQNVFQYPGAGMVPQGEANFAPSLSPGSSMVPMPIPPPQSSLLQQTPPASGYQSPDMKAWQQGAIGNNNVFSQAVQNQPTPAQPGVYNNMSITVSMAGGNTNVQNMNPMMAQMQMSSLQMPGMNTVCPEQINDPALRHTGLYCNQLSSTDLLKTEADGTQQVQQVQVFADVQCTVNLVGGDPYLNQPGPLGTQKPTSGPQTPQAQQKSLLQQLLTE
# Nuclear receptor coactivator 3 (Homo sapiens), sequence (Q9Y6Q9 whole entry, looked up, the tested form may be a part): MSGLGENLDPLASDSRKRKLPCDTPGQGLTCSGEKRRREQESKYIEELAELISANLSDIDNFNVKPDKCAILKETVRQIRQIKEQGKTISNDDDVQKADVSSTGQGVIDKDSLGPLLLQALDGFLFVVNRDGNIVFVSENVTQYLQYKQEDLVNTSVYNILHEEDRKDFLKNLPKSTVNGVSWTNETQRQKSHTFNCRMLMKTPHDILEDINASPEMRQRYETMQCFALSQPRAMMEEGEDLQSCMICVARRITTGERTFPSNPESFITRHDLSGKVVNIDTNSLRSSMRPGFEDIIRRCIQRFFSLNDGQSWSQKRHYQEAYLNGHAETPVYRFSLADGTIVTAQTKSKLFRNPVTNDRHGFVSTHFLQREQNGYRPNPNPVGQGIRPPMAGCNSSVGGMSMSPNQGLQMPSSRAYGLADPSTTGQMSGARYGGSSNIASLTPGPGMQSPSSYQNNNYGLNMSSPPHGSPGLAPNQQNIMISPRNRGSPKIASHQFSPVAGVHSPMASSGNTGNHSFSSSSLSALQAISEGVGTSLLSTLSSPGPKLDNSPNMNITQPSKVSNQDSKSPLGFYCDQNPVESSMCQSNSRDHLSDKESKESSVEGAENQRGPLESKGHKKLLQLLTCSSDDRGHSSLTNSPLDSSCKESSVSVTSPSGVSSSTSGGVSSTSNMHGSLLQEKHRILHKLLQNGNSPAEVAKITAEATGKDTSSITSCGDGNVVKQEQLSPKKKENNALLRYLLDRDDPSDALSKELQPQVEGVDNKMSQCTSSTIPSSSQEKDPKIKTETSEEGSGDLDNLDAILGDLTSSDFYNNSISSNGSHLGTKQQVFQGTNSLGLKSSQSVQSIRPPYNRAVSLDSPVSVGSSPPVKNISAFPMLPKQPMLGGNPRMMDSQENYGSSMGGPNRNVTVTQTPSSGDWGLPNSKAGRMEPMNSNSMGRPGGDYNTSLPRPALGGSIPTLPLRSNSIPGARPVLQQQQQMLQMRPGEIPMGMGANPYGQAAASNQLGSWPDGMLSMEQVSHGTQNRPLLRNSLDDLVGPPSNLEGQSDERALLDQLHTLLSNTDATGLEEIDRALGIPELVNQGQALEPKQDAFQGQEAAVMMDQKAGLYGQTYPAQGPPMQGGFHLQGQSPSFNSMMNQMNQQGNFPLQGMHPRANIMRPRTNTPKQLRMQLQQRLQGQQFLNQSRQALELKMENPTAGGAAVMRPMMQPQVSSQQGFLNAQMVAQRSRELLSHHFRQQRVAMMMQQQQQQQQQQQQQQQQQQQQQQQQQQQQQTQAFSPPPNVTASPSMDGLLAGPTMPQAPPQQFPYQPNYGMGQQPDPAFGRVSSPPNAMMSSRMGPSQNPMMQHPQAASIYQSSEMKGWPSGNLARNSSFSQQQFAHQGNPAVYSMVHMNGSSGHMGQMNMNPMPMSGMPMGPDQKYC
SMILES,inhibition [1],inhibition [2],inhibition [3],inhibition [4]
CCN(CC)c1ccc2cc(NC(=O)CCC(=O)O)c(=O)oc2c1,68.4% (active),42.9% (active),44.2%,39.2% (active)
COc1ccc(OC)c(C2C3=C(CCCC3=O)NC3=C2C(=O)CCC3)c1,4.98%,-6.31%,,
O=C(NC(=O)N1CCN(c2cccc(Cl)c2)CC1)c1ccccc1,23.9%,43.6% (active),17.9%,41.2% (active)
CC(C)(C)OC(=O)NCC(=O)Oc1cc2oc(=O)cc(-c3ccccc3)c2cc1Cl,21.9%,15.7%,21.3%,15.3%
COc1cccc2[nH]c(=O)c(-c3ccccc3)cc12,-103%,-36.1%,,
O=C(NCc1ccccc1)c1csc(-c2cccnc2)n1,54.8% (active),30.8% (active),42.7%,37% (active)
OCCNc1c2ccccc2nc2ccccc12,4.16%,40.4% (active),5.64%,42.2% (active)
CC(C)c1ccc(NC(=O)C2CCCN(S(=O)(=O)c3cccnc3)C2)cc1 (stereo unspecified),-12.3%,4.41%,,
Cc1cc(=O)[nH]c(Nc2cccc(C(F)(F)F)c2)n1,38.8%,34.2% (active),49.4% (active),27% (active)
CC(C)(C)NC(=O)CSc1nc2ccc(NC(=O)CSc3nnnn3Cc3ccccc3)cc2s1,0.03%,28.7%,3.45%,26.4% (active)
Cc1ccc(N=c2c([N+](=O)[O-])nn(-c3ccc4c(c3)OCCO4)n2O)cc1F,36.5%,-0.46%,19.9%,-9.63%
O=C(Nc1nc(-c2ccccc2)cs1)C1CCCN(S(=O)(=O)c2ccccc2)C1 (stereo unspecified),-1.67%,16.4%,-23.1%,22.9%
COc1ccc(-c2ncncc2-c2ccccc2)c(O)c1,27%,17.1%,35%,14.7%
CN(C)CCCN1C(=O)c2cccc3c([N+](=O)[O-])ccc(c23)C1=O,17.8%,5.35%,-9.62%,0.85%
Nc1ncnc(NCc2ccccc2)c1[N+](=O)[O-],38.8%,26.7%,38.1%,42.4% (active)
CC(C)(C)c1cc[n+](C2=C([O-])c3ccccc3C(=O)/C2=N\S(=O)(=O)c2cccs2)cc1,9.53%,9.97%,-0.27%,7.69%
CC(=O)N1CCN(c2ncnc3ccccc23)CC1,29.2%,26.3%,45.1%,26.3% (active)
COc1ccc2c(c1OC)C(=O)N1c3ccccc3C(=O)N(c3ccccc3)C21 (stereo unspecified),17.1%,8.85%,-5.64%,2.1%
CC1CCc2c(sc(NC(=O)c3cccs3)c2C(=O)O)C1 (stereo unspecified),33.8%,60.6% (active),11.8%,54.1% (active)
O=C(N/N=C/c1cc(Cl)ccc1O)C(=O)Nc1ccccc1OC(F)(F)C(F)F,29.3%,38.3% (active),37.7%,44.3% (active)
O=C1CC(c2ccc3c(c2)OCO3)Sc2nc3ccccc3n21 (stereo unspecified),-6.28%,-34.8%,-110%,-73.2%
Cc1ccc(S(=O)(=O)NC(CC(C)C)C(=O)NCC(c2ccco2)N2CCCCC2)cc1 (stereo unspecified),27%,2.93%,32.8%,-1.82%
CN1CC(=O)N2C(c3cccc([N+](=O)[O-])c3)c3[nH]c4ccccc4c3C[C@H]2C1=O (stereo partly specified),36.1%,36.7% (active),26.9%,34.5% (active)
O=[N+]([O-])c1ccc(NC(c2ccccc2)c2ccc3cccnc3c2O)cc1 (stereo unspecified),65% (active),58.8% (active),65.4% (active),71.2% (active)
NC(=O)C(C(=O)/C=C/c1ccc(Cl)cc1)=C1SCCS1,29.4%,36.6% (active),30.9%,33.8% (active)
Cc1cc(C)nc(/N=C(\N)Nc2ccc(-c3ccccc3)cc2)n1,9.37%,33.3% (active),21.7%,30.1% (active)
COC1C(CO)OC(n2c3c(Cl)cccc3c3c4c(c5c6cccc(Cl)c6[nH]c5c32)C(=O)NC4=O)C(O)C1O (stereo unspecified),68.3% (active),49.2% (active),23.4%,42.6% (active)

SMILES,inhibition [1],inhibition [2],inhibition [3],inhibition [4]
CC(=O)NC(c1cc(Cl)c2cccnc2c1O)C(C)C (stereo unspecified),31.1%,23.5%,38.5%,20%
Fc1ccc(NC(=S)NNc2ncc(C(F)(F)F)cc2Cl)c(F)c1,4.99%,23%,15.9%,29.1% (active)
Oc1ccc(C=NNc2ccccn2)c(O)c1,76% (active),-12.1%,14.7%,-1.88%
CCN1/C(=C/c2ccc3cc(C)cc(C)c3[n+]2CC)Sc2cc(C)ccc21,39.4%,66.3% (active),0.74%,59.3% (active)
CN(Cc1ccccc1)c1ncnc(N)c1[N+](=O)[O-],41.4%,34.3% (active),38.4%,30% (active)
CN1CCN(c2ncnc3scc(-c4ccccc4Cl)c23)CC1,59.6% (active),41.5% (active),55.4% (active),44.3% (active)
CC12CCC(C(=O)N/N=C/c3ccc(O)cc3O)(OC1=O)C2(C)C (stereo unspecified),6.17%,16.8%,11.4%,6.4%
Cc1cc(=O)[nH]c(N/N=C/c2cc(C)n(CC(F)(F)F)c2C)n1,22%,60.4% (active),43.5%,60.3% (active)
CN(C(=O)COC(=O)/C=C/c1cccc([N+](=O)[O-])c1)C1CCS(=O)(=O)C1 (stereo unspecified),39.1%,32.4% (active),41.6%,29.5% (active)
Cc1nn(-c2ccccc2)c(Cl)c1C(=O)N1CCN(c2ncnc3c2cnn3-c2ccccc2)CC1,25.8%,31.4% (active),4.61%,44.9% (active)
COc1ccc(-c2cnc(N)nc2-c2ccc(OC)cc2O)cc1,22.5%,13.7%,29.7%,18.4%
C[n+]1c2n(c3ccccc31)N=C(c1ccccc1)CS2,4.94%,37.2% (active),-2.14%,35.1% (active)
Cc1ccccc1-c1cc(C(=O)Nc2sc(C(=O)OC(C)C)c(C)c2C#N)c2ccccc2n1,31.8%,50.9% (active),37.2%,40.9% (active)
CC(O)CC(C(=O)NNc1ccccc1)C(=O)NNc1ccccc1 (stereo unspecified),10.1%,16%,-6.15%,13.1%
O=C(NCc1ccco1)c1ccc2c(c1)N(Cc1ccccc1)CCS2,4.13%,6.64%,3.44%,1.86%
NC(=O)N=Nc1c2[nH]c3ccccc3nc-2c2ccccc12,-8.03%,45% (active),-11.8%,48.8% (active)
O=C(Nc1c(-c2ccccc2)[nH][nH]c1=O)c1cccc(C(F)(F)F)c1,15.3%,6.35%,22%,0.94%
COc1ccc2[nH]c(=O)c(CN(CCN3CCCC3)C(=O)Nc3ccccc3Cl)cc2c1,31.9%,20.4%,36%,18.6%
CC(C)(C)c1ccc(/C=C2\SC(=O)N(CCNC(=O)c3cccc(S(=O)(=O)N4CCOCC4)c3)C2=O)cc1,-11.1%,-19.8%,-58.1%,-59.9%
Cc1ccc2c(C)nc(Nc3nc(CSc4nc5ccccc5[nH]4)cc(=O)[nH]3)nc2c1,12.4%,16.1%,-14.6%,17.5%
CC(=O)N(C(C)=O)c1ncc2c([nH]c3ccccc32)c1C#N,47.9% (active),30.6% (active),48.5% (active),26.8% (active)
Cc1ccc(S(=O)(=O)N2CCOCC2)cc1NC(=O)CN1CCN(c2ccc(O)cc2)CC1,12.4%,-1.58%,-6.12%,11.1%
Cc1ccc(S(=O)(=O)N2C[C@@H]3CCCC[C@@H]3[C@@H](C)[C@H]2c2cn(Cc3ccccc3)c3ncccc23)cc1,22.3%,47.6% (active),25.8%,42.2% (active)
O=C(N/N=C(\c1ccccc1)c1ccccn1)c1ccccc1Cl,35.8%,22.1%,25.9%,12.4%
CC(C)c1nc(NCCO)c(C#N)c2c1CCCC2,40%,30% (active),22.1%,35.1% (active)
O=C1C(F)=CC(COC(c2ccccc2)(c2ccccc2)c2ccccc2)OC1n1cc(F)c(=O)[nH]c1=O (stereo unspecified),66% (active),60.3% (active),-11.1%,62.1% (active)
